Results filed as inconclusive are left out. The source made the active and inactive calls. Calls come from the whole dose curve.

In this experiment the target is Retinoic acid receptor RXR-alpha (Homo sapiens) (UniProt P19793). Description: qHTS assay for small molecule agonists of retinoid X receptor alpha signaling (AID 588544). Conditions: HEK293T RXRa-UAS-bla, beta-lactamase reporter, 18 h; series mostly up to 76.7 µM. An excerpt: NIH Chemical Genomics Center [NCGC] U.S. Environmental Protection Agency [EPA] National Institutes of Environmental Health Sciences [NIEHS] National Toxicology Program [NTP] NCGC Assay Overview The Retinoid X receptor (RXR), a nuclear hormone receptor is expressed in liver, spleen, placenta, epidermis, central nervous system. These receptors are able to form homo and heterodimers with other nuclear receptors and due to this heterodimerizing ability, RXR functions as master regulators producing diverse physiological effects. Three subtypes of RXR exist; alpha, beta and gamma. Retinoid X receptor alpha (RXR-alpha) has potential roles in metabolic signaling pathways, skin alopecia, dermal cysts, cardiac development, insulin sensitization etc. Therefore screening environmental chemicals on RXR-alpha signaling can be used for the studies focused on such therapeutic applications.
Sequence of Retinoic acid receptor RXR-alpha (Homo sapiens) (P19793 whole entry, looked up): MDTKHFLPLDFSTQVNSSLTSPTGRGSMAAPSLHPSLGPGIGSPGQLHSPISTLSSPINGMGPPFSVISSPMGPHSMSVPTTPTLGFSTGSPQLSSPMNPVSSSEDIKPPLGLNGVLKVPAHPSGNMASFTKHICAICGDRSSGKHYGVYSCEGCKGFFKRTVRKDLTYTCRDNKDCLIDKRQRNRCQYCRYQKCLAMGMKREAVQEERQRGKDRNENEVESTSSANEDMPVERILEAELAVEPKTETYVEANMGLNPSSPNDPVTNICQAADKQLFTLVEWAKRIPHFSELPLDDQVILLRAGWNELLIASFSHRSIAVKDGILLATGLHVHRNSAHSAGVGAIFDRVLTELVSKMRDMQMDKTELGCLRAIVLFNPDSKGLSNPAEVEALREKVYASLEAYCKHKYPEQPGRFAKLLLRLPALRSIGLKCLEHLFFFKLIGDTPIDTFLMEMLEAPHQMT
NCGC Assay Protocol Summary Using a beta-lactamase reporter-gene under control of Retinoid X receptor--alpha (RXR-alpha) response element, a cell-based assay [GeneBLAzer (RXR-alpha -UAS-bla assay developed by Invitrogen] was used to measure RXR-alpha ligands signaling. GeneBLAzer RXR-alpha -UAS-bla HEK293T cells were used with assay medium containing 2% charcoal-stripped FBS. The assay was performed in clear bottom black Greiner 1536-well plates. 9-cis-retinoic acid was used in the screen as the positive control. Library compounds were measured for their ability to stimulate the reporter gene activity. Compounds were screened in a titration series in 1536-well format. The fluorescence intensity (405 nm excitation, 460/530 nm emission) was measured using an EnVision plate reader. Data was normalized relative to 9-cis-retinoic acid control (500 nM, 100%), and DMSO only wells (basal, 0%). Concentration-response titration points for each compound were fitted to the Hill equation yielding concentrations of half-maximal stimulation (EC50) and maximal response (efficacy) values. qHTS protocol for RXR-alpha beta-lactamase assay in agonist mode [Step] [Parameter] [Value] [Description] 1. Reagent; 6 uL; 2500 cells/well 2. Incubation; 37 C for 4 hrs 3. Compounds; 23 nL; 0.59 nM to 92 uM 4. Controls (9-cis-retinoic acid); 23 nL, - One column with dose response, start 38 uM, 1:3 dilutions in duplicates - Final concentrations of 500 nM and 50 nM in two columns 5. Incubation; 37 C for 18 hrs 6. Detection reagent; 1 uL of CCF4-dye 7. Incubation; RT for 2 hrs 8. Detection; Fluorescence; Envision plate reader
(qHTS replaces the single test concentration by a dilution series.)
For `CNC(=O)Oc1ccc2c(c1)[C@]1(C)CCN(C)[C@@H]1N2C`, the molecule was called inactive. In the case of `[Cl][In]([Cl])[Cl]` it was “inactive”; in that of `CCCCCCCCCCCCOS(=O)(=O)O`, “inactive”. In the case of `CN(C)CCOC(C)(c1ccccc1)c1ccccn1` (centres undefined) it was “inactive”; in that of `Cc1cccc(Nc2cc(Cl)nc(SCC(=O)O)n2)c1C`, “inactive”; in that of `C[C@]12C[C@H](O)[C@H]3[C@@H](CCC4=CC(=O)CC[C@@]43C)[C@@H]1CC[C@@H]2C(=O)CO`, “inactive”. Regarding `COc1ccccc1O`, the result was inactive.

In the case of `CC1(C)[C@@H]2CC[C@@]1(C)C(=O)C2`, the result was inactive.

Take `CC12CCC(CC1)C(C)(C)O2`: the outcome was inactive.

On to `C[C@]12CC[C@@H]3c4ccc(O)cc4CC[C@H]3[C@@H]1CCC2=O`, for which the molecule was called inactive. Take `CCCCOC(=O)c1ccc(O)cc1`: the outcome was inactive.

As to `NCCNCCNCCN`, the molecule was classed as inactive.

As to `Oc1cccc(O)c1`, the result was inactive. Regarding `NCCNCCNCCNCCN`, the call was inactive. In the case of `CC(CN1c2ccccc2Sc2ccccc21)N(C)C` (centres undefined) it was “inactive”. For the molecule `CCOC(=O)c1ccc(O)cc1`, the molecule was called inactive.

Take `CN(C)CCCN1c2ccccc2Sc2ccc(Cl)cc21`: the molecule was classed as inactive. In the case of `NC(=O)c1ncn([C@@H]2O[C@H](CO)[C@@H](O)[C@H]2O)n1` it was “inactive”. `O=C1c2c(O)cccc2Cc2cccc(O)c21`: the outcome was inactive.

For `CN(C)CCC=C1c2ccccc2CCc2ccccc21`, the call was inactive. Then `Nc1ccc(S(=O)(=O)Nc2nccs2)cc1`, with “inactive”; and `CC(O)COc1ccccc1` (centres undefined), with “inactive”.

With `CCCCC(CC)COC(=O)c1ccccc1O` (centres undefined), the call was inactive. In the case of `O=C1O[C@H]([C@@H](O)CO)C(O)=C1O` it was “inactive”.
